Compounds with a hit are over-represented: about 1.6% of the library has one in this group of screens.
NALP3 yeast inh = blocks the NALP3 inflammasome reconstituted in yeast; Yeast reconstituted NLRP3/ASC/caspase-1, beta-gal luminescence, 24 h; inhibition, % at 10 µM; 330,000 tested, 0.39% active; AID 2825;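 active = inhibition of 50% or more; inactive = inhibition below 50%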;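 note: plate controls were induced DMSO wells for no effect and uninduced yeast grown without galactose for full effect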
V-ATPase pH = alters yeast V-ATPase proton transport. 350,000 tested, 0.37% active. response, % at 10 µM. S. cerevisiae, pHLuorin cytosolic pH fluorescence; in the data active = response mostly above about 7.3%, no sharp cut-off; inactive = mostly below about 5.4%; note: actives read high
Yeast superoxide = yeast age-related superoxide inhibition as caloric restriction mimetic. superoxide response (% of plate mean), % at 10 µM. 330,000 tested, 0.18% active. S. cerevisiae aged cells, superoxide DHE fluorescence; stronger effect = lower value. AID 2690;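 active = superoxide response under a set limit, about three screen SD below normal, cut at about 65% in these data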;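 note: yeast aged for seven days with compound at 30 °C before DHE staining; 100% = average MFI of all compound-treated wells on the plate with controls excluded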
NALP1 yeast inh = inhibitors of NALP1 inflammasome in yeast; S. cerevisiae NALP1/ASC/caspase-1 growth, X-gal OD620, 72 h; inhibition, % at 10 µM; 280,000 tested, 0.61% active; in the data active = inhibition mostly above about 24%, no sharp cut-off; inactive = mostly below about 32%
PERK inhibitor = blocks human PERK kinase; Q9NZJ5; CHO PERK-DD fusion, SEAP luminescence translation reporter; inhibition, % at 5.6 µM; 220,000 tested, 0.17% active;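 active = inhibition above the mean inhibition of all tested compounds plus 3 SD, set separately per screening campaign, cut at about 2.9% in these data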;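 note: PERK kinase domain activated by AP20187 dimerizer at 100 nM; 0% = DMSO with dimerizer and 100% = rapamycin at 8.4 µM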
Rce1 inh = blocks yeast Ras-converting enzyme; calls only; yeast membranes, quenched prenylated peptide cleavage fluorescence; 290,000 tested, 0.27% active; Q03530;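 active = fall in fluorescence gain of 50% or more versus controls, with final raw signal at or below 3038400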;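 note: plate controls were neutral control wells for no effect and wells lacking membranes for full effect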
NALP3 yeast conf = NALP3 inhibition confirmation in yeast. inhibition, % at 10 µM. yeast expressing human NALP3, luminescence. 1,300 tested, 81% active. shares compounds with NALP3 yeast inh; in the data active = inhibition above about 48%
Casp1 ASC ctr = active in yeast caspase-1-ASC counter-screen for NALP3 inhibitors; AID 488784; 1,000 tested, 66% active; shares compounds with NALP3 yeast inh; yeast expressing Caspase-1-ASC, luminescence counter screen; inhibition, % at 10 µM
NALP3 yeast rt = retest-confirmed inhibitor of NALP3 in yeast | shares compounds with NALP3 yeast inh | yeast expressing human NALP3, luminescence read-out | inhibition, % at 10 µM | 1,000 tested, 53% active | AID 488794
Starred values were filed as active, the others as inactive; i = inactive; x = no result given; + = active, no number. Cut-off read from the data, not from the text of the source, unless noted: active = inhibition above about 50%; inactive = the rest.

SMILES	NALP3 yeast inh	V-ATPase pH	Yeast superoxide	NALP1 yeast inh	PERK inhibitor	Rce1 inh	NALP3 yeast conf	Casp1 ASC ctr	NALP3 yeast rt
S=C(Nc1ccc(Cl)c(Cl)c1)NC1CCCCC1	53*	3	105	32	0	i	59*	85*	68*
CCCCCCCCNC(C)C(O)c1ccc(SC(C)C)cc1 (stereo unspecified)	67*	0	100	78*	-2	+	64*	52*	64*
Brc1ccc2c(c1)CN1CCCC1=N2	63*	4	104	19	x	i	80*	53*	51*
CCOc1ccc(-n2c(-c3ccccc3)c[nH]c2=S)cc1	59*	6	97	-6	x	i	58*	22	25
O=C(Nc1ccc2oc(-c3ccncc3)nc2c1)c1cccs1	59*	-2	100	7	0	i	84*	66*	66*
Cn1cnc([N+](=O)[O-])c1NC(C)(C)C	15	6	99	31	0	i	x	x	x
O=C(/C=C/c1cccs1)N1CCc2ccccc21	52*	-1	92	43	-1	i	23	x	x
CCCC(=O)Nc1ccc(C(=O)/C=C/c2ccc(SC)cc2)cc1	9	3	103	0	0	i	x	x	x
N/C(=N\OC(=O)c1ccccc1Br)c1ccc([N+](=O)[O-])cc1	18	0	91	-8	x	i	x	x	x
COc1ccc(-c2cc3ccc(OCC(C)=O)cc3oc2=O)cc1OC	8	-5	89	14	x	i	x	x	x
Cc1ccc(SCCNC(=S)Nc2cc(C)cc(C)c2)cc1	55*	-3	96	15	1	i	61*	50*	38
O=C(COC(=O)Cn1cnc2ccccc21)Nc1ccc(Br)cc1	x	3	x	x	x	x	x	x	x
CC1=CC2=NC(=O)/C(=C\c3cccn3CCOc3cccc(C)c3)C(=N)N2O1	60*	0	115	47	-1	i	3	x	x
CCCCOc1cccc(/C=C(\C#N)C(=O)NC2CC2)c1	51*	-2	121	18	x	i	54*	38	32
Nc1c(-c2ccccc2)cnn1-c1cccc(Cl)c1	50*	4	95	26	x	i	76*	59*	54*
CCC1(c2ccccc2)NC(=O)N(CC(=O)Nc2ccc3c(c2)OCO3)C1=O (stereo unspecified)	7	1	100	22	0	i	x	x	x
O=C(c1ccc2ccccc2c1O)N1CCCCC1	x	3	x	x	x	x	x	x	x
C#CCN(C(=O)C1CCC(=O)N(CCc2cccc(F)c2)C1)C1CCCCC1 (stereo unspecified)	x	-3	x	x	x	x	x	x	x
O=C(/C=C/c1cccc(Cl)c1)c1nc2ccccc2[nH]1	92*	-2	125	10	-1	i	85*	99*	93*
O=C(Cn1ccc(=O)[nH]c1=O)c1ccc([N+](=O)[O-])o1	x	-1	x	x	x	x	x	x	x
CC(=O)C1=C(O)C(=CC=Cc2ccccc2)OC1=O	x	3	x	x	x	x	x	x	x
O=C1NC(Cc2ccccc2)c2nc3ccccc3c(=O)n2-c2cc3ccccc3cc21 (stereo unspecified)	x	2	x	x	x	x	x	x	x
COC(=O)c1c(C)[nH]c(C(=O)OC(C)C(=O)NC2CCCCC2C)c1C (stereo unspecified)	x	-2	x	x	x	x	x	x	x
O=C(Nc1cccc(Cl)c1)c1ccc2c(=O)n3c(nc2c1)CCCCC3	70*	1	x	1	-1	i	66*	x	x
Oc1c(I)cc(Cl)c2cccnc12	59*	1	84	70*	1	i	68*	72*	79*
SMILES	NALP3 yeast inh	V-ATPase pH	Yeast superoxide	NALP1 yeast inh	PERK inhibitor	Rce1 inh	NALP3 yeast conf	Casp1 ASC ctr	NALP3 yeast rt
O=[N+]([O-])c1ccc2c(c1)C(=NO)c1cc(Cl)c(Cl)cc1-2	x	0	x	x	x	x	x	x	x
O=C(NC1CC1)c1ccc(-c2nc3ccccc3s2)s1	60*	1	104	-5	0	i	55*	52*	48
Cc1csc(=O)n1CCC(=O)OCC(=O)NCc1ccccc1	x	2	x	x	x	x	x	x	x
O=[N+]([O-])c1ccc(O)c2ncccc12	83*	2	81	158*	2	i	92*	99*	98*
CN1OC[C@@H]2CN(S(=O)(=O)c3cccc(C(F)(F)F)c3)[C@H](c3ccc(-c4cccnc4)cc3)C[C@@H]21	x	-3	x	x	x	x	x	x	x
CCNCCNC(=O)c1c(O)c2cccc3c2n(c1=O)CCC3	53*	2	102	-4	-1	i	74*	41	44
Cc1ccc(-c2c[nH]c(=S)n2-c2ccccc2)cc1	61*	-2	77	10	0	i	36	39	29
CCc1cc(C(=O)Nc2cc(Cl)ccc2N2CCN(C)CC2)sc1C	67*	0	84	x	x	i	79*	77*	73*
CC(C)c1nnc(NC(=O)C2CCCCC2)s1	40	2	89	-2	1	i	x	x	x
C=CCc1c(C)c(C#N)c2nc3ccccc3n2c1NCCN(C)C	54*	-1	77	33*	-1	i	81*	78*	42
C=CCSc1nsc(NC(=O)Nc2ccc(F)cc2)n1	56*	2	116	52	x	i	78*	79*	82*
Cc1cccc(OCc2nc(C#N)c(N3CCCC3)o2)c1	57*	-3	94	1	0	i	47	65*	51*
O=C(C1CCN(S(=O)(=O)c2cccc3nsnc23)CC1)N1CCn2c1nc1ccccc12	74*	0	106	6	0	i	75*	66*	75*
O=c1c2ccccc2nc2c3ccccc3cnn12	56*	-1	160	1	0	x	63*	55*	66*
C[C@@H]1CN([C@@H](C)CO)C(=O)c2cc(NC(=O)Nc3ccccc3)ccc2O[C@@H](C)CCCCO[C@H]1CN(C)C(=O)Nc1ccc(C(F)(F)F)cc1	x	0	x	x	x	x	x	x	x
Cc1cccc(-c2ccc3[nH]c4c(c3c2)CCN2C[C@@H]([C@H](C)OC(=O)Nc3ccccc3C)[C@@H](N(C)C(=O)Nc3ccccc3C)C[C@@H]42)c1	x	0	x	x	x	x	x	x	x
CC(NC(=O)C1CCCN1C(=O)c1cccs1)c1ccc(Cl)cc1Cl (stereo unspecified)	x	2	x	x	x	x	x	x	x
COc1ccc(-c2sc3ccccc3c2/C=C/c2ccncc2)cc1	7	-4	94	x	x	x	x	x	x
COc1ccc(-n2cnc3cc(NC(=O)c4ccco4)ccc32)cc1	58*	0	71	-7	0	i	80*	62*	70*
Cc1cc(Cl)c(S(N)(=O)=O)cc1OCC(N)=O	12	1	110	-9	1	i	x	x	x

From PubChem BioAssay
